From PubChem BioAssay (Tox21)
Results filed as inconclusive are left out. Activity calls are given as the source filed them. Calls come from the whole dose curve; as a rule, active = well fitted cell-killing curve with a large enough effect in the repeat runs; inconclusive = weak or mixed curves; inactive = flat fitted curve, though single readings scatter.

test: qHTS assay to identify small molecule antagonists of the estrogen related receptor (ERR) signaling pathway from Tox21 library - cell viability counter screen (AID 1224834); settings: ERR reporter cells viability, CellTiter-Fluor, 17.5 h; series mostly up to 92.4 µM; viability change, negative = cytotoxic: at the top concentration; note: nearly all actives have a fitted effect of over 30% in size
In short: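 ERR cells, 2,000/well; 6 h settle at 37 C/5% CO2; pin-tool compound transfer in DMSO; 17.5 h at 37 C; CellTiter-Fluor, 30 min; fluorescence intensity.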
% is set by controls: 0 for no effect and ±100 for the full control effect.

| SMILES | viability change, negative = cytotoxic |
| --- | --- |
| ONc1ccccc1 | 0.405% (inactive) |
| CC(C)OC(=O)CCC(=O)OC(C)C | 1.93% (inactive) |
| CC(C)(CO)C(O)C(=O)NCCCO (configuration not stated) | -1.76% (inactive) |
| Cn1c(=O)c2[nH]c(Br)nc2n(C)c1=O | -0.0787% [at 42.5 µM] (inactive) |
| COC(=O)CCCCC(=O)O | -0.0665% (inactive) |
| N[C@@H](Cc1ccc(O)cc1)C(=O)O | 1.55% [at 8.39 µM] (inactive) |
| COc1ccc(CCO)cc1 | 5.03% (inactive) |
| C[C@@H](O)C(=O)O | 3.4% (inactive) |
| CCCc1ccc(O)cc1 | -3.18% (inactive) |
| CC1(C)Oc2ccc(C#N)cc2[C@@H](N2CCCC2=O)[C@@H]1O | -1.67% [at 42.5 µM] (inactive) |
| CCC/C=C(\C=O)CC | -1.81% (inactive) |
| CC(C)=CCC/C(C)=C/COC=O | 2.12% (inactive) |
| O=C(CCCCC(=O)Nc1c(I)cc(I)c(C(=O)O)c1I)Nc1c(I)cc(I)c(C(=O)O)c1I | -10.4% [at 42.5 µM] (inactive) |
| COP(=O)(O)OP(=O)(O)OC | 0.15% (inactive) |
| O=C(O)CCCCCC(=O)O | 1.96% (inactive) |
| COS(=O)(=O)O | 0.086% (inactive) |
| C[C@]12CCC(=O)C=C1CC[C@H]1[C@@H]3CC[C@](O)(C(=O)CO)[C@@]3(C)C[C@H](O)[C@@]12F | -1.49% [at 42.5 µM] (inactive) |
| CCCCCCCCCOC(=O)CCCCC(=O)OCCCCCCC | 0.222% (inactive) |
| O=C1NC(c2ccccc2)(c2ccccc2)C(=O)N1COP(=O)(O)O | -5.07% [at 42.5 µM] (inactive) |

| SMILES | viability change, negative = cytotoxic |
| --- | --- |
| [O-][n+]1cccc(/C(Cl)=N/OC[C@@H](O)CN2CCCCC2)c1 | -1.98% [at 42.5 µM] (inactive) |
| CC(C)NC(=O)c1ccc(C=O)cc1 | 1.36% [at 42.5 µM] (inactive) |
| O=C1c2ccccc2C(=O)c2cc(Cl)ccc21 | 1.32% [at 8.39 µM] (inactive) |
| CCc1occc(=O)c1O | -0.709% (inactive) |
| CC(C)[C@H]1CC[C@H](C)C[C@@H]1O | 0.969% (inactive) |
| Cc1ncc([N+](=O)[O-])n1CC(C)O (configuration not stated) | 1.85% [at 42.5 µM] (inactive) |
| CC(=O)CCc1ccc(OC(C)=O)cc1 | 7% (inactive) |
| CC(C)OC(=O)OCOP(=O)(CO[C@H](C)Cn1cnc2c(N)ncnc21)OCOC(=O)OC(C)C | -1.48% [at 42.5 µM] (inactive) |
| CC12CCC(C1)C(C)(C)C2O (configuration not stated) | -6.03% (inactive) |
| CCN(CC)CCN | 3.64% [at 42.5 µM] (inactive) |
| CO[Si](CCCn1c(=O)n(CCC[Si](OC)(OC)OC)c(=O)n(CCC[Si](OC)(OC)OC)c1=O)(OC)OC | 1.21% [at 42.5 µM] (inactive) |
| CC(=O)CC(=O)OC(C)(C)C | 1.54% (inactive) |
| OCC1CCC(CO)CC1 (configuration not stated) | 0.599% (inactive) |
| OCC1(CO)COCOC1 | 0.542% (inactive) |
| CCC(C(=O)OCCN1CCOC(c2ccccc2)C1C)c1ccccc1 (configuration not stated) | -12.8% [at 42.5 µM] (inactive) |
| COc1cc(OC)nc(O[C@H](C(=O)O)C(OC)(c2ccccc2)c2ccccc2)n1 | -9.46% [at 42.5 µM] (inactive) |
| CCOC(CN1CCN(CC(C)C(=O)c2ccccc2)CC1)c1ccccc1 (configuration not stated) | -3.03% [at 19 µM] (inactive) |
| C=CCSSCCC | 4.43% (inactive) |
